Tested on: FGFR4
Settings: concentration: 1 μM, replicates: in singlicate; n = 1
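Note: KINOMEscan kinase panel screen.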

Going from `Cn1cc(-c2[nH]c3cc(NC(=O)[C@H](N)C4CCCCC4)cc4c3c2C=NNC4=O)cn1` to `Cc1cccc(Nc2nc(N[C@H]3CCNC3)ncc2C(N)=O)c1.Cl` [GSK2197149], the “%Inh” value falls from 97.3% to 0%.

Going from `O=C(Nc1ccccc1F)NC1CCN(c2ccnc(Nc3ccc(F)cc3)n2)CC1` [GSK1379800] to `COc1ccc(CNC(=O)NC2CCN(c3ccnc(Nc4ccc(F)cc4)n3)CC2)cc1` [GSK1379788], the “%Inh” value falls from 2% to 0%.

Going from `Cc1ccc(F)c(C(=O)Nc2cccc(-c3nn4ccccc4c3-c3ccnc(Nc4cccc(F)c4)n3)c2)c1F` [GSK361061] to `O=C(Nc1cccc(-c2nn3ccccc3c2-c2ccnc(Nc3cccc(F)c3)n2)c1)c1c(F)ccc(F)c1Cl` [GSK357952], the “%Inh” value falls from 11% to 0%.

Compared with `O=C(O)C(F)(F)F.O=C(O)C(F)(F)F.O=c1[nH]ccc2nc(N[C@@H]3CCCNC3)nc(Nc3ccc(S(=O)(=O)N4CCOCC4)cc3)c12` [GSK2177277], `CNC(=O)c1ccccc1Nc1nc(Nc2ccc(N3CCOCC3)cc2)ncc1Cl.Cl` [GSK1576028] is higher in “%Inh” value: 0% for the first, 92.3% for the second.

First: CN1CCN(CCCNc2nccc(-c3c(-c4ccc(F)cc4)nn4cc(C(F)(F)F)ccc34)n2)CC1 [GW621581]
Second: CSc1cccc2c(-c3ccncn3)c(-c3ccc(F)cc3)nn12 [GW514786]
The “%Inh” value of the first is lower: 0% for the first, 7% for the second.

`O=C(Nc1cccc(-c2nn3ccccc3c2-c2ccnc(Nc3cccc(C(F)(F)F)c3)n2)c1)c1c(F)cccc1F` [GSK292658] and `COc1cc(Nc2nccc(-c3c(-c4cccc(NC(=O)c5c(F)cccc5F)c4)nn4ccccc34)n2)cc(OC)c1OC` [GSK323521] are the same in “%Inh” value: 0% for the first, 0% for the second.

Compared with `COc1ccc(Nc2nccc(N3CCC(NC(=O)Nc4cccc(OC)c4)C3)n2)cc1` (centres unmarked) [GSK1379742], `O=C(NC1CCN(c2ccnc(Nc3ccc(F)cc3)n2)C1)c1cc2ccccc2s1` (centres unmarked) [GSK1379716] is higher in “%Inh” value: 0% for the first, 13% for the second.

Compared with `Cc1cccc(NC(=O)Nc2ccc(Oc3ncnc4ccn(C)c34)cc2)c1`, `O=C(Nc1cccc(Oc2ccc3nc(NC(=O)C4CC4)cn3n2)c1)c1ccccc1C(F)(F)F` is higher in “%Inh” value: 0% for the first, 2% for the second.

`O=c1[nH]cc(-c2ccc(N3CCOCC3)cc2)c2sc(-c3cn[nH]c3)cc12` [GSK2276055] and `c1ccc(Oc2ccc(Nc3ccnc4cc(-c5ccc(CNCCN6CCOCC6)o5)ccc34)cc2)nc1` [GW567145] are the same in “%Inh” value: 0% for the first, 0% for the second.

Compared with `Nc1ncc(-c2cccnc2)c2scc(-c3ccc4c(c3)CCN4C(=O)Cc3ccccc3)c12` [GSK683281], `Cn1cc(-c2ccc3c(c2)CCN3C(=O)Cc2cccc(F)c2)c2c(N)ncnc21` [GSK2603358] is lower in “%Inh” value: 12% for the first, 0% for the second.

Going from `Cl.Cl.NCC(NCc1ccc(-c2ccnc3[nH]ccc23)s1)c1ccccc1` (centres unmarked) [GSK1321565] to `Cl.Cl.NCC(NC(=O)c1cc(-c2ccccc2)c(-c2ccnc3[nH]ccc23)s1)c1ccccc1` (centres unmarked) [GSK1321561], the “%Inh” value falls from 1% to 0%.

`CCn1c(-c2nonc2N)nc2c(C#CC(C)(C)O)nc(OC[C@H](N)c3ccccc3)cc21` [GSK943949] and `Nc1ncnc2c1nc(-c1ccccc1)n2-c1ccccc1` [SKF-97293] are the same in “%Inh” value: 0% for the first, 0% for the second.

Compared with `CN(c1ccc(NC(=O)Nc2cc(C(F)(F)F)ccc2F)cc1)c1ccnc(Nc2ccc(S(N)(=O)=O)cc2)n1` [GW809893], `CC(=O)N1CCN(c2ccc(Nc3nccc(-c4sc(C(C)C)nc4-c4cccc(NS(=O)(=O)c5cccc(Cl)c5)c4)n3)cn2)CC1` [GSK1660437] is lower in “%Inh” value: 14% for the first, 0% for the second.

First: O=C(Nc1n[nH]c2nc(-c3ccc(O)cc3)ccc12)C1CC1 [SB-710363]
Second: Fc1ccc(-c2ncn(C3CCNCC3)c2-c2ccnc(Oc3ccc(-c4ccccc4)cc3)n2)cc1 [SB-245391]
The “%Inh” value of the first is lower: 0% for the first, 59% for the second.

Going from `COc1cccc(C2=C(Nc3ccc(Cl)c(C(=O)O)c3)C(=O)NC2=O)c1` [SB-390769] to `CC(=O)Nc1nc2cnc(Nc3cc(NC(=O)c4cccc(C5(C#N)CC5)c4Cl)ccc3C)nc2s1`, the “%Inh” value falls from 25% to 0%.

Compared with `COc1cc(Nc2nccc(N3CCC(NC(=O)c4cc5ccccc5s4)C3)n2)cc(OC)c1OC` (centres unmarked) [GSK1379760], `COc1cc(Nc2ncc3c(C)nc(-c4cc5ccccc5[nH]4)n3n2)cc(OC)c1OC` [GW869516] is higher in “%Inh” value: 0% for the first, 15% for the second.

Reference: article PMC5540273 (PLoS ONE, 2017)
